Values joined by “and” are separate entries in the source; they are usually repeats but may differ in a detail not shown here. Equal entries are not always repeated. Among all 410,000 compounds or so, about 2,400 (0.59%) were called active. This is one part of a sample in which actives are shown more often than they occur. A number with no mark means an inactive call. No stated cut-off is given here; in the data, active means max activation above about 30%; inactive means the rest.
The compounds below were run against D(3) dopamine receptor (Homo sapiens) (UniProt P35462) (assay: qHTS of D3 Dopamine Receptor Agonist: qHTS). Conditions: D3R DiscoveRx beta-arrestin cells, luminescence, 90 min; stronger effect = higher value.
Sequence of D(3) dopamine receptor (Homo sapiens) (P35462 whole entry, looked up): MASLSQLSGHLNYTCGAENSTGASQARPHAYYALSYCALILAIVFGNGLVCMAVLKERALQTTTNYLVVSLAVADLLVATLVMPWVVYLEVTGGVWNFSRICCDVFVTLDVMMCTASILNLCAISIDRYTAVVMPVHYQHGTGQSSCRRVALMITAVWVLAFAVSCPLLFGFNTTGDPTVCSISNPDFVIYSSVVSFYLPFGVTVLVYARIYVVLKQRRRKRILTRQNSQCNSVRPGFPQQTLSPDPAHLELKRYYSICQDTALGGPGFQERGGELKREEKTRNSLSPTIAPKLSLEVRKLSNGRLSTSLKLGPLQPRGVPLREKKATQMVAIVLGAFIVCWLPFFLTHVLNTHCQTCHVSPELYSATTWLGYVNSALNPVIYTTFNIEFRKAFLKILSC
Source text: D3 DARs represent a very important target for the treatment of several neuropsychiatric disorders. Indeed, one of the most promising therapeutic applications for the D3 DAR is in the area of addiction and related disorders. […] These findings have been observed with a number of addictive substances including cocaine, amphetamine, nicotine, and alcohol. […] Antagonism of the D3 DAR may also be therapeutic in the treatment of schizophrenia or psychosis. […] Since the D3 DAR is expressed in areas of the CNS associated with the control of mood and emotion, it has been hypothesized that selective antagonism of the D3 DAR may be effective in treating psychosis without inducing the motor side effects typically seen with D2 DAR antagonists.
This part of the project aims to discover novel agonist.
NIH Chemical Genomics Center [NCGC]
NIH Molecular Libraries Probe Centers Network [MLPCN]
Assay Submitter (PI): David Sibley, NINDS
Freshly passaged cells are plated in 1536 well white, solid bottom plates at a density of 1500 cells/well in 3microl of complete media. After an overnight incubation at 37 degrees C in 5% CO2, cells are loaded with 23nl of test compound from the compound library (as well as dopamine controls) using a 1536 pintool and incubated at 37 degrees C for 90 minutes. Two microliters of DiscoveRx reagent is then added to all cells, and they are incubated for an additional 30 - 60 minutes at room temperature. Following incubation, luminescence is measured on a ViewLux CCD-based luminometer reader using a 20 sec exposure time.
Further: 0% is about no effect.

Row | SMILES | max activation
1 | O=C1C[C@@H]2OCC=C3CN4CC[C@]56c7ccccc7N1[C@H]5[C@H]2[C@H]3C[C@H]46 (tested in a mixture with another compound) | 11.4% and 8.18%
2 | O=P1(N(CCCl)CCCl)NC(OO)CCO1 (stereo not given) | 1.75%
3 | COC1C(O)C(C)OC(OC2CCC3(C=O)C(CCC4C3CCC3(C)C(C5=CC(=O)OC5)CCC43O)C2)C1O (stereo not given) | 1.37%
4 | CCCCC1C(=O)NC(=O)N(C2CCCCC2)C1=O (stereo not given) | -3.28%
5 | COC12CC[C@@]3(C[C@@H]1C(C)(O)C(C)(C)C)[C@H]1Cc4ccc(O)c5c4[C@@]3(CCN1CC1CC1)[C@H]2O5 (stereo not given in full) | 6.77%
6 | O=S(=O)(O)C(F)(F)C(F)(F)C(F)(F)C(F)(F)F | -6.51%
7 | O=c1[nH]c(CN2CC=C(c3ccccc3)CC2)nc2scc(-c3cccs3)c12 | 53.9% (active)
8 | COc1cc(C[C@H](C)N)c(OC)cc1Br | -14.5%
9 | C[C@]12CC[C@H](O)C[C@H]1CC[C@@H]1C2CC[C@]2(C)[C@@H](C3=CC(=O)OC3)[C@@H](O)C[C@]12O (stereo not given in full) | 51.5% (active)
10 | C#C[C@]1(OC(=O)CCCCCC)CC[C@H]2[C@@H]3CCC4=CC(=O)CC[C@@H]4[C@H]3CC[C@@]21C | 26.4%

Reference: PubChem BioAssay AID652048 (National Center for Advancing Translational Sciences (NCATS), 2013)
